# USP8 block – inhibitors of human USP8 deubiquitinase; P40818; purified USP8, Ub-rhodamine cleavage fluorescence, 30 min; inhibition, % at 20 µM; hit rate 4.2% among 47,000
# USP30 block – blocks human USP30 ubiquitin-rhodamine cleavage; Q70CQ3; purified USP30, Ub-rhodamine cleavage fluorescence; inhibition, % at 25 µM; hit rate 5.3% among 47,000
# USP7 inh – human USP7 deubiquitinase inhibition; purified USP7, Ub-rhodamine cleavage fluorescence; inhibition, % at 20 µM; hit rate 0.3% among 47,000; AID 1645854
# Target sequence (Q93009 whole entry, looked up): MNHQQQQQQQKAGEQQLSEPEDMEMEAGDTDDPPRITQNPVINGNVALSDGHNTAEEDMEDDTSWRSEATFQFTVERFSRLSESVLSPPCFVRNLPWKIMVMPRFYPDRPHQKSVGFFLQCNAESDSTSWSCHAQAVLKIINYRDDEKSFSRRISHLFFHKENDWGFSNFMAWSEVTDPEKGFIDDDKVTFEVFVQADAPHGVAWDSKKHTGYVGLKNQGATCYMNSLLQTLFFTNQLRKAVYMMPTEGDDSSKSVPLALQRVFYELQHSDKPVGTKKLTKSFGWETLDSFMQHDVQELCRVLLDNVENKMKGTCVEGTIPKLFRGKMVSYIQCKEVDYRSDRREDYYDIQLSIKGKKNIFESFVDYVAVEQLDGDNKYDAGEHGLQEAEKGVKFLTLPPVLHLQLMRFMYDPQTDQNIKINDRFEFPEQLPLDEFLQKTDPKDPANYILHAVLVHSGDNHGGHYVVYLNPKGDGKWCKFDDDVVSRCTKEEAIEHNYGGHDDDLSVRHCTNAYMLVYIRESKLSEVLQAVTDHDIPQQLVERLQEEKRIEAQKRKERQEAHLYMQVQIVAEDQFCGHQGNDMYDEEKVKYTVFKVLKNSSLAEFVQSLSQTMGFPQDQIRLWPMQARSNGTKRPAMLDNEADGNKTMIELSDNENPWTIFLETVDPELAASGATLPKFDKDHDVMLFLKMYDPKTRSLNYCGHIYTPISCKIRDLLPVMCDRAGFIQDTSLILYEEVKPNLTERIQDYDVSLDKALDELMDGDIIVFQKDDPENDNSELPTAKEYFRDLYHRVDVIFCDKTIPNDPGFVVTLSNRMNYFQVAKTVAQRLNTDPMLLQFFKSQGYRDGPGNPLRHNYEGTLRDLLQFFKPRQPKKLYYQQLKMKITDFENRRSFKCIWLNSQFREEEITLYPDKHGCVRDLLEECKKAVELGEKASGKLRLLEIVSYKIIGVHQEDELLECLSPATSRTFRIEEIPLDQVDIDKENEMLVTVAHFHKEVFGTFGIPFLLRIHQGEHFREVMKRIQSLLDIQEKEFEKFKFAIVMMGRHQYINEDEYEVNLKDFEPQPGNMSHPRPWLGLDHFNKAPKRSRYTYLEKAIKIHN
# USP10 inh – human USP10 deubiquitinase inhibition. purified USP10, Ub-rhodamine fluorescence, 60 min. inhibition, % at 20 µM. hit rate 1.1% among 47,000. AID 1645856
# UCHL1 block – blocks human UCHL1 ubiquitin-rhodamine cleavage | hit rate 0.2% among 47,000 | AID 1645859 | inhibition, % at 20 µM | purified UCHL1, Ub-rhodamine cleavage fluorescence
# USP17 inh – blocks human USP17 ubiquitin-rhodamine cleavage | purified USP17, Ub-rhodamine cleavage fluorescence, 3 h | inhibition, % at 50 µM | hit rate 6.5% among 47,000 | AID 1645855
# Active calls of the source: *; x = no result given. Most compounds without a hit are left out; they make up all but 13% or so of the library. Rule as the data show it: active = inhibition above about 30%; inactive = the rest.
SMILES,USP8 block,USP30 block,USP7 inh,USP10 inh,UCHL1 block,USP17 inh
O=C(NC(Cc1ccccc1)c1nc2ccccc2[nH]1)c1cc(=O)[nH]c2ccccc12 (configuration not stated),-23.8,56.2*,-1.3,-1.1,-0.1,60.9*
O=C(N1CCOCC1)N1C[C@H](Oc2ccccn2)[C@H]2C[C@@H]1CC[C@H]2O,3.1,-1.9,0.2,6.1,0.0,-7.0
Cc1ccc(-n2nnc(C(=O)NC3CCCCC3)c2N)cc1,-0.1,2.0,0.4,2.3,-0.1,53.5*
O=C(COc1ncnc2sc3c(c12)CCCC3)Nc1ccc2c(c1)OCO2,29.5,-103.2,10.8,31.2*,-1.0,10.8
COc1ccc(OC)c(CC2(NC(=O)c3ccccc3)N=C3C=CC=CN3C2=O)c1 (configuration not stated),26.5,30.2*,5.0,3.2,2.7,21.7
Cc1ccc(-n2ccn3c(CCC(=O)NCc4ccco4)nnc3c2=O)cc1C,-33.7,13.6,4.6,-0.5,-1.5,5.6
CCOc1ccccc1NC1c2ccccc2C(=O)N1c1cccnc1 (configuration not stated),71.0*,-7.9,1.0,-1.5,3.7,43.4*
O=C(Cn1c(CSc2ccccc2)nc2ccccc21)Nc1ccccc1F,50.5*,16.0,9.2,9.6,1.9,-4.5
COc1cccc(NC(=O)CC2C(=O)N(CC3CCCO3)c3nc4ccccc4n32)c1 (configuration not stated),-0.3,-0.4,-20.2,0.8,-1.1,-6.0
O=C(c1ccc2c(c1)OCCO2)N1CCC[C@@H](Cn2nnc(-c3ccncc3)n2)C1,-11.4,2.7,-0.7,0.7,-1.9,-8.8
Cc1cccc(N2C(=O)N(c3ccccc3)C3CS(=O)(=O)CC32)c1C (configuration not stated),16.6,16.2,-1.2,0.6,0.2,4.5
CCc1ccc(NC(=O)Cc2nc(-c3ccc(O)cc3O)cs2)cc1,-22.7,x,x,-5.0,-12.5,37.5*
COc1cnc(CSc2nccc(C)n2)cc1OCC(=O)Nc1ccccc1F,-33.4,6.5,6.7,-2.2,2.8,-9.2
C[C@@H]1CCC2[C@](C)(CO)CCC[C@]2(C)[C@@]12CC[C@@](CO)(CCO)O2 (some centres not stated),12.0,28.2,5.7,4.7,-0.4,11.0
Cc1cccc(NC(=O)c2cccc(N3C(=O)C(C)(C)CS3(=O)=O)c2)c1,8.8,7.8,-20.2,-1.1,2.1,-0.2
CCc1ccccc1N(C)C(=O)c1noc2c1CCc1sccc1-2,4.9,28.6,-5.1,4.4,3.3,18.9
O=C(NC1CCS(=O)(=O)C1)c1ccc(N2CCC(Cc3ccccc3)CC2)nn1 (configuration not stated),-0.3,22.7,-4.1,4.9,0.0,53.1*
COc1ccc2c(c1)C(=O)NC1(CC2)CCN(C(=O)c2ccccn2)C1 (configuration not stated),14.4,7.1,1.2,0.0,-0.3,5.9
Cc1ccc(N2CCN(Cc3c(C)noc3C)CC2)cc1,3.6,2.2,-2.6,1.4,-2.3,-8.2
COc1ccc(OCCn2c(C3CC(=O)N(C)C3)nc3ccccc32)cc1 (configuration not stated),22.8,10.7,-1.8,-0.5,1.1,0.2
COCCCn1c(C(=O)N2CCC(Cc3ccccc3)CC2)cc2c(=O)n3cccc(C)c3nc21,5.9,28.9,9.3,5.4,5.3,24.2
CC(C(=O)Nc1ccc2c(c1)OCO2)N1CCC(C(=O)c2ccccc2)CC1 (configuration not stated),6.0,-11.9,-4.0,-0.6,-0.8,-0.3
Cc1ccc(CNC(=O)CCc2nnc3c(=O)n(-c4ccc(C)c(C)c4)ccn23)cc1,41.5*,40.1*,7.8,1.3,3.6,32.2*
COc1cc(NC(=O)COC(=O)c2cc3ccccc3oc2=O)cc(OC)c1,0.0,-7.2,7.4,2.2,1.6,-9.0
Cc1noc(C)c1CN1CCC(N2CCN(C(=O)c3cccc4cccnc34)CC2=O)CC1,25.1,0.9,2.0,-5.5,-0.1,10.3
SMILES,USP8 block,USP30 block,USP7 inh,USP10 inh,UCHL1 block,USP17 inh
CC(C)n1cnc2c(-c3ccccc3)cn(CC(=O)NCc3ccccc3)c2c1=O,0.2,-48.2,-2.8,-10.4,-9.9,35.7*
Cn1c(N2CCCCCC2)nc2c1c(=O)n(Cc1ccc(Cl)cc1)c(=O)n2C,-10.7,38.7*,-6.8,1.8,0.4,2.4
Cc1sc2nc(-c3cccnc3)nc(N3CCc4ccccc4C3)c2c1C,-26.8,-247.0,-84.2,-8.2,-13.0,8.4
CC(C)C(Nc1ccc(C(F)(F)F)cc1Cl)C(=O)Nc1nc2ccccc2[nH]1 (configuration not stated),-254.6,36.6*,10.5,13.6,9.1,39.9*
COc1ccc(-c2nn(-c3ccccc3)cc2/C=C/C(=O)Nc2ccc(C(C)=O)cc2)cc1OC,30.0,83.5*,3.2,6.7,3.3,55.2*
O=C(COc1ccccc1)N(c1cccc(Cl)c1)c1nc2ccccc2s1,-1.1,-22.5,-5.1,5.7,0.0,-16.4
CCOC(=O)C1CCN(C(=O)COc2ccc3c(=O)c(Oc4ccc(F)cc4)c(C)oc3c2)CC1,-2.1,30.2*,-1.4,-3.6,0.6,0.2
Cc1cc(OCC(=O)Nc2c(C)cccc2C)nc(N2CCCCCC2)n1,1.8,9.1,-15.4,-2.1,-0.2,30.1*
CCc1cc(C(=O)c2ccc(OC)cc2)c(NC(=O)CN2CCCCC2)s1,5.1,73.9*,11.6,4.8,5.8,4.7
CC1CCN(S(=O)(=O)c2cn(CC(=O)Nc3cccc(-c4ccno4)c3)cn2)CC1,-5.1,-24.6,x,16.5,-4.3,49.7*
COc1cccc(N2CCN(C(=O)CCNS(=O)(=O)c3ccc4c(c3)CCC(=O)N4)CC2)c1,9.7,-0.6,-0.9,0.2,2.6,58.1*
Cc1ccc(C)c(NC(=O)C(Sc2nnc(C)n2Cc2ccccc2)c2ccccc2)c1 (configuration not stated),14.2,30.1*,-4.8,4.7,5.2,x
O=S(=O)(Nc1ccc(Oc2ncnc3cc(Cl)ccc23)nc1)c1ccc(S(=O)(=O)c2ccccc2)s1,-15.1,-183.2,15.6,45.4*,3.4,27.7
O=C(CCc1nc(CSc2nnc(-c3ccco3)o2)no1)Nc1cc(F)cc(F)c1,-106.4,-31.2,-14.8,-1.6,1.2,-15.7
CCOc1ccc(-c2csc(C)n2)cc1S(=O)(=O)N1CCCCC1,-1.3,22.2,1.8,5.0,1.9,10.5
O=C(CCc1nc(CSc2nnc(-c3ccco3)o2)no1)Nc1ccc(F)cc1,-146.6,-61.2,-9.3,-9.4,-4.3,-9.0
COc1ccc(Cl)cc1-c1nc(-c2cccnc2)no1,-13.4,-13.4,x,-6.4,-5.0,35.1*
CCN1CC[C@@]2(C(=O)N3CCOCC3)CCN(C(=O)Nc3ccccc3)CC[C@@H]12,0.0,20.0,5.7,1.0,4.6,10.8
CCCn1c(-c2ccc(CC)cc2)cn2c(-c3ccccc3)c(-c3ccccc3)nc12,86.5*,14.6,8.8,4.0,8.4,33.4*
COc1ccc(C(=O)NCCS(=O)(=O)N2CCN(c3ccccc3)CC2)cc1,-3.9,-6.5,-0.5,1.7,-1.1,40.5*
